# Measured values as given in PubChem BioAssay (Tox21).
# Values joined by “and” are separate entries in the source; they are usually repeats but may differ in a detail not shown here. Equal values may be shown once. Results filed as inconclusive are left out. Where a call stands in place of a potency, no number is given. More than one record can exist for a structure, and the calls need not agree. Active and inactive are the calls of the source. Unless noted, calls follow the shape of the dose curve; as a rule, active = well fitted curve in the direction sought with a large enough effect in the repeat runs; inconclusive = weak or mixed curves; inactive = no such curve, though single readings can be large; an effect the other way counts as inactive or inconclusive.
# Assays:
# [1] = qHTS assay for small molecule agonists of the p53 signaling pathway (AID 651631; calls by dose curve; also: nearly all actives have a fitted effect of over 15% in size; also: potency is read from the fitted curve at half-maximal effect)
# Method in brief: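 Stably transfected HCT-116 cells (beta-lactamase behind p53 response elements) get compounds after a 5 h settling period; 16 h later at 37 °C, FRET substrate is loaded and fluorescence read after 2 h.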
# [2] = qHTS assay for small molecules that induce genotoxicity in human embryonic kidney cells expressing luciferase-tagged ATAD5 (AID 651632); also: nearly all actives have a fitted effect of over 15% in size; also: potency is read from the fitted curve at half-maximal effect
# Method in brief: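 HEK293T cells carrying luciferase-tagged ATAD5 were given compound or DMSO vehicle and incubated 16 hr at 37C, 5% CO2. Luciferase activity was read after 30 min at room temperature with Amplite; a rise signals genotoxic stress.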
# [3] = qHTS assay for small molecules that induce genotoxicity in human embryonic kidney cells expressing luciferase-tagged ATAD5 - cell viability (AID 651634; calls by dose curve; also: nearly all actives have a fitted effect of over 25% in size; also: potency is read from the fitted curve at half-maximal effect)
# Method in brief: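 HEK293T cells carrying luciferase-tagged ATAD5, 2,000 cells/well, exposed to compound for 15.5 hr at 37C. Viability read as live-cell protease activity by CellTiter-Fluor fluorescence after 30 min at 37C.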
# [4] = qHTS assay for small molecule disruptors of the mitochondrial membrane potential - cell viability (AID 720634; calls by dose curve;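 also: human HepG2 liver cancer cells; series mostly up to about 83 µM; nearly all actives have a fitted effect of over 20% in size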)
# Method in brief: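 HepG2 cells, 2,000 per well, attached overnight, then treated 1 hr at 37 C, 5% CO2. Viability read as ATP by CellTiter-Glo luminescence after 30 min at room temperature. Read in the same wells as the m-MPI membrane-potential dye assay.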
# [5] = qHTS assay for small molecule disruptors of the mitochondrial membrane potential (AID 720635); also: potency is read from the fitted curve at half-maximal effect
# Method in brief: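 Mitochondrial membrane potential tracked with Mito-MPS dye, red aggregates (ex 540/em 590 nm) against green monomers (ex 490/em 535 nm). Compound treatment 1 hr at 37C, dye 30 min in HepG2.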
# [6] = qHTS assay to test for compound auto fluorescence at 590 nm (red) in HepG2 cells (AID 720674)
# Method in brief: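 1 hr compound incubation on HepG2 cells, 37 C, 5% CO2; plate read ex 540 nm / em 590 nm; intensities reported as Rose Bengal sodium equivalents.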
# [7] = qHTS assay to test for compound auto fluorescence at 535 nm (green) in HepG2 cells (AID 720675)
# [8] = qHTS assay to test for compound auto fluorescence at 460 nm (blue) in HEK293 cells (AID 720678)
# Method in brief: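 Triamterene serves as the blue fluorophore standard. Compound signal at 405/460 nm is read in HEK293 wells (2,000 cells, 10% dialyzed FBS) after overnight treatment at 37C.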
# [9] = qHTS assay to test for compound auto fluorescence at 590 nm (red) in HEK293 cells (AID 720679)
# Method in brief: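 We plated HEK293 cells in 10% dialyzed FBS medium, let them adhere for 4-5 hr, then added 23 nL compound. Overnight at 37C and 5% CO2 preceded fluorescence measurement at 540/590nm.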
# [10] = qHTS assay for small molecule agonists of the p53 signaling pathway - cell viability (AID 651633; calls by dose curve; also: nearly all actives have a fitted effect of over 30% in size; also: potency is read from the fitted curve at half-maximal effect)
# Method in brief: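 Viability counter-read: CellTiter-Glo luminescence (30 min, room temperature) in the same p53RE-bla plates. These plates had been exposed to compounds for 16 h at 37 C.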
SMILES,Potency [1],Potency [2],Potency [3],Potency [4],Potency [5],outcome [6],outcome [7],outcome [8],outcome [9],Potency [10]
CCCCOCCOCCSC#N,inactive,inactive,inactive,inactive,inactive,inactive,inactive,inactive,inactive,–
O=C(O)CCCCC1CCSS1 (centres undefined),inactive,inactive,inactive,inactive,inactive,–,inactive,inactive,inactive,–
C=C(C)C(N)=O,inactive,inactive,inactive,inactive,inactive,inactive,inactive,inactive,inactive,–
CCOCCO,inactive,inactive,inactive,inactive,inactive,inactive,inactive,inactive,inactive,–
O=[N+]([O-])c1ccc(O)cc1,inactive,inactive,56.6 µM (active),inactive,71.2 µM (active) and 61.1 µM (active),–,inactive,inactive,inactive,–
CN/C(=C\[N+](=O)[O-])NCCSCc1ccc(CN(C)C)o1,inactive,inactive,–,inactive,inactive,inactive,inactive,inactive,inactive,inactive
NC(=O)c1ccc([N+](=O)[O-])cc1Cl,inactive,inactive,inactive,inactive,inactive,–,inactive,inactive,inactive,–
C[C@]12CC[C@@H]3c4ccc(O)cc4C[C@@H](CCCCCCCCCS(=O)CCCC(F)(F)C(F)(F)F)[C@H]3[C@@H]1CC[C@@H]2O (some centres undefined),inactive,inactive,inactive,–,2.66 µM (active) and 2.73 µM (active),inactive,inactive,inactive,inactive,inactive
COc1ccccc1O,inactive and 4.35 µM (active),inactive,inactive,inactive,inactive,–,inactive,inactive,inactive,–
OCCCc1ccccc1,inactive,inactive,inactive,inactive,inactive,–,inactive,inactive,inactive,–
NC(=O)OCC(COC(N)=O)c1ccccc1,inactive,inactive,inactive,inactive,inactive,inactive,inactive,inactive,inactive,–
CC(C)CC(C)CC(O)CC(C)C (centres undefined),inactive,inactive,inactive,inactive,inactive,–,inactive,inactive,inactive,–
C=CCOC(=O)CC(C)C,inactive,inactive,inactive,inactive,inactive,inactive,inactive,inactive,inactive,–
C[C@]12C=CC(=O)C=C1CC[C@@H]1[C@@H]2C(=O)C[C@@]2(C)[C@H]1CC[C@]2(O)C(=O)CO,inactive,inactive,inactive,inactive,inactive,inactive,inactive,inactive,inactive,–
CCCCC/C(C=O)=C\c1ccccc1,inactive,inactive,inactive,inactive,inactive,inactive,inactive,inactive,inactive,–
CC(=O)c1ccc(S(=O)(=O)NC(=O)NC2CCCCC2)cc1,inactive,inactive,inactive,inactive,inactive,–,inactive,inactive,inactive,–
COC(=O)c1ccc(O)cc1,inactive,inactive,inactive,–,–,inactive,inactive,inactive,inactive,inactive
CC(C)(C)NCC(O)c1ccc(O)c(CO)c1 (centres undefined),inactive,inactive,–,inactive,inactive,–,inactive,inactive,inactive,inactive
CCN1CCCC1=O,inactive,inactive,inactive,inactive,inactive,inactive,inactive,inactive,inactive,–
NC(N)=NC(N)=NCCc1ccccc1,–,inactive,inactive,inactive,inactive,inactive,inactive,inactive,inactive,inactive
O=C1OC(c2ccc(O)cc2)(c2ccc(O)cc2)c2ccccc21,–,inactive,inactive,inactive,21.1 µM (active) and 48.2 µM (active) and 68.6 µM (active),inactive,inactive,inactive,inactive,–
CCn1cc(C(=O)O)c(=O)c2ccc(C)nc21,–,inactive,–,inactive,inactive,–,inactive,inactive,inactive,–
CCc1cc(C(N)=S)ccn1,inactive,–,inactive,inactive,inactive,inactive,inactive,inactive,inactive,–
O=C(O)Cc1cccc2ccccc12,inactive,inactive,inactive,inactive,–,–,inactive,inactive,inactive,–
CC(=O)/C=C/C1=C(C)CCCC1(C)C,–,inactive,inactive,inactive,–,inactive,inactive,inactive,inactive,–

SMILES,Potency [1],Potency [2],Potency [3],Potency [4],Potency [5],outcome [6],outcome [7],outcome [8],outcome [9],Potency [10]
CCCCCCCCCCCCCCCCCC(=O)OCC(O)CO (centres undefined),–,inactive,inactive,inactive,inactive,–,inactive,inactive,inactive,–
CC(C)(C)CC(C)(C)c1ccc(O)c(-n2nc3ccccc3n2)c1,–,inactive,inactive,inactive,10.6 µM (active) and 24.7 µM (active) and 30.6 µM (active),inactive,inactive,inactive,inactive,49.2 µM (active) and 48.6 µM (active)
O=C(O)CN(CC(=O)O)CC(=O)O,inactive,inactive,inactive,–,–,inactive,inactive,inactive,inactive,–
CCCCCCCCCCCCCC(=O)OC(C)C,inactive,inactive,inactive,inactive,inactive,–,inactive,inactive,inactive,–
COc1cc2c(c(OC)c1OC)-c1ccc(OC)c(=O)cc1[C@@H](NC(C)=O)CC2,–,266 nM (active) and 48 nM (active) and 54.5 nM (active),335 nM (active) and 9.6 nM (active) and 7.7 nM (active),inactive,3.35 µM (active) and 1.52 µM (active) and 1.37 µM (active),–,inactive,inactive,inactive,inactive
CC1=C(/C=C/C(C)=C/C=C/C(C)=C/C(=O)O)C(C)(C)CCC1,–,inactive,inactive,inactive,inactive and 27.3 µM (active),–,inactive,inactive,inactive,inactive and 68.7 µM (active)
N[C@@H](Cc1c[nH]c2ccc(O)cc12)C(=O)O,–,inactive,inactive,inactive,26.6 µM (active) and 941 nM (active),–,inactive,inactive,inactive,inactive
COC1=CC(=O)C[C@@H](C)[C@]12Oc1c(Cl)c(OC)cc(OC)c1C2=O,–,–,inactive,inactive,inactive,–,inactive,inactive,inactive,–
Cn1cnc2c1c(=O)[nH]c(=O)n2C,–,inactive,inactive,inactive,inactive,–,inactive,inactive,inactive,inactive
C[C@]12CC[C@@H]3c4ccc(O)cc4CC[C@H]3[C@@H]1CCC2=O,–,–,inactive,inactive,13.3 µM (active) and 6.87 µM (active),inactive,inactive,inactive,inactive,–
COc1cc(C=O)ccc1O,inactive,inactive,inactive,inactive,inactive,–,inactive,inactive,inactive,–
Nc1ccc(N=Nc2ccccc2)c(N)n1,–,11.9 µM (active) and 8.68 µM (active) and 9.69 µM (active),23.7 µM (active) and 54.8 µM (active),inactive,10.6 µM (active) and 30.8 µM (active) and 19.3 µM (active),inactive,inactive,inactive,inactive,–
CC(C)=CCC/C(C)=C/CO,inactive,inactive,inactive,inactive,–,–,inactive,inactive,inactive,–
c1ccc2[nH]c(-c3cscn3)nc2c1,–,–,inactive,inactive,–,inactive,inactive,inactive,inactive,–
NC(=O)N1c2ccccc2C=Cc2ccccc21,–,inactive,inactive,inactive,inactive,inactive,inactive,inactive,inactive,–
NC(=O)N/N=C/c1ccc([N+](=O)[O-])o1,inactive,inactive,–,inactive,15.4 µM (active),–,inactive,inactive,inactive,–
CCCCOC(=O)CCCCCCCCC(=O)OCCCC,–,inactive,inactive,inactive,inactive,inactive,inactive,inactive,inactive,–
O=c1c(-c2ccc(O)cc2)coc2cc(O)cc(O)c12,–,–,–,inactive,5.96 µM (active) and 1.07 µM (active) and 8.63 µM (active),inactive,inactive,inactive,inactive,inactive
Cc1c(N(C)C)c(=O)n(-c2ccccc2)n1C,–,inactive,inactive,inactive,inactive,inactive,inactive,inactive,inactive,inactive
NCCNc1cccc2ccccc12,–,inactive,inactive,inactive,–,inactive,inactive,inactive,inactive,inactive
N[C@@H](Cc1c[nH]c2ccccc12)C(=O)O,–,–,inactive,inactive,inactive,inactive,inactive,inactive,inactive,–
O=C(OCc1ccccc1)c1ccccc1,–,inactive,inactive,inactive,inactive,inactive,inactive,inactive,inactive,–
CN(C)C=O,inactive,inactive,inactive,–,–,inactive,inactive,inactive,inactive,–
COc1cc(O)c(C(=O)c2ccccc2)cc1S(=O)(=O)O,–,inactive,inactive,inactive,inactive,inactive,inactive,inactive,inactive,–
